NADH coupling = inhibitors of enzymes used to reach an NAD/NADH endpoint; coupled PK/LDH NADH assays, four targets; IC50, µM (series often up to 10 µM), for inactives: top-dose inhibition; 65,000 compounds, 0.02% hits;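 active means single-dose screening hits from any of four coupled enzyme assays that gave an IC50 when retested across doses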;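 further: the DPM-DC format reads NADH fluorescence rather than 340 nm absorbance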
Abs 340nm = absorbance at 340 nm. compound absorbance at 340 nm, fold over control. 65,000 tested, under 10 active. AID 708. fold change at 10 µM;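 active means at 10 µM dose, initial 340 nm absorbance at least 2 fold that of control wells; inactive means change under 2 fold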;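 further: initial absorbance extrapolated from kinetic A340 decline of NADH oxidation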
Spn MK inh = S. pneumoniae mevalonate kinase inhibition; purified MK, PK/LDH-coupled NADH absorbance 340 nm; inhibition, % at 10 µM; 65,000 compounds, 0.48% hits; AID 555;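 active means ranked among the strongest by inhibition in the single 10 µM screen, a fixed top-ranked set picked for dose follow-up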
Spn DPM-DC inh = blocks S. pneumoniae diphosphomevalonate decarboxylase. calls only at 10 µM. purified DPM-DC, PK/LDH coupled NADH fluorescence. 65,000 compounds, 0.49% hits;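 active means the 320 compounds with the highest percent inhibition in the single-dose primary screen, excluding strongly autofluorescent ones, cut at about 32% in these data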;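 further: kinetic rate of NADH fluorescence loss reporting ADP formed by the decarboxylase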
Fluor 339 460 = intrinsic fluorescence of library compounds, ex339/em460 – biochemical, MLSMR library, data from DPM-DC assay, artefact control, profiling panel; compound autofluorescence, ex339/em460 nm, NADH buffer; stronger effect = higher value; 1 = no-compound wells, NADH background; AID 709; fluorescence fold increase at 10 µM; 65,000 compounds, 5.5% hits;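 active means at 10 µM, mean starting fluorescence two-fold or more over control wells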;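 further: signal is the first read of a kinetic run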
Spn PMK inh = S. pneumoniae PMK inhibition; purified PMK, PK/LDH-coupled NADH absorbance 340 nm; inhibition, % at 10 µM; 65,000 compounds, 0.49% hits;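 active means top-ranked compounds by inhibition in the single 10 µM screen, taking a fixed number of the strongest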;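 further: 0% = full reaction with DMSO carrier and 100% = background rate without enzyme reaction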
* = called active by the depositor; i = inactive; nt = no result shown; + = active, no number. Most compounds without a hit are left out; they make up all but 6.3% or so of the library.

SMILES | NADH coupling | Abs 340nm | Spn MK inh | Spn DPM-DC inh | Fluor 339 460 | Spn PMK inh
COC(=O)c1ccc(-n2nnnc2SCc2ccccc2OC)cc1 | 8% | 1 | 7 | i | 1.1 | 18
CCCC(=O)Nc1ccc2c(c1)C(=O)N(CCC(=O)O)C2=O | 9% | 1.1 | 10 | nt | 3.8* | 8
N#Cc1c(N2CCCCC2)nc(N2CCCCC2)c2c1CCN(Cc1ccccc1)C2 | 4% | 1.1 | 6 | i | 1.6 | 6
CCc1nc(-c2ccc(-c3ccc(OC)cc3)nc2OC)no1 | 5% | 1.1 | 0 | nt | 2.1* | 9
Cn1c(N2CCC(C(N)=O)CC2)nc2c1c(=O)n(Cc1ccc(Br)cc1)c(=O)n2C | 2% | 1 | 6 | i | 1 | 7
CCCOc1ccc(-c2nnn(CC(=O)Nc3cccc(C(=O)OC)c3)n2)cc1 | 3% | 1 | 2 | i | 1 | 26*
COCc1cc(=O)[nH]c(Nc2nc(C)c3ccc(C)cc3n2)n1 | 10% | 1 | 0 | i | 1 | 28*
Clc1ccc2[nH]c3c(NCC4CCCO4)ncnc3c2c1 (stereo not given) | 9% | 1.1 | 2 | i | 2.5* | 11
CC1CCN(C(=O)CSc2ccc3nnc(-c4ccccc4)n3n2)CC1 | 5% | 0.99 | 5 | i | 2.2* | 7
O=C(NCCCn1ccnc1)c1cc(-c2ccc3c(c2)OCO3)on1 | 4% | 1 | 0 | i | 1.1 | 13
COCC(=O)Nc1nc2n(n1)C(c1ccc(OC)cc1)CC(c1ccc(OC)cc1)N2 (stereo not given) | 4% | 1 | 6 | i | 2 | 0
O=C(CSc1ccc2nnc(-c3ccccc3)n2n1)N1CCCCC1 | 8% | 1 | 6 | i | 2.2* | 10
O=C(CN(C(=O)Cn1nnc(-c2cccs2)n1)c1cnc2ccccc2c1)NCC1CCCO1 (stereo not given) | 2% | 1 | 2 | i | 1.1 | 4
COc1ccccc1-c1nnc(SCCN2CCOCC2)n1-c1ccc(C)cc1 | 0% | 1.1 | 0 | i | 1.1 | 0
COc1ccc(-n2c(N)c(C(=O)NCc3ccco3)c3nc4ccccc4nc32)c(OC)c1 | 3% | 1 | 10 | nt | 2.9* | 15
CCn1nc(NC(=O)c2ccccn2)c2cc3cccc(C)c3nc21 | 9% | 1.1 | 8 | nt | 3.4* | 9
c1ccc2sc(SN3CCOCC3)nc2c1 | 9% | 1 | 15 | i | 1.1 | 12
Cc1cc(C)c2c(N)c(S(=O)(=O)c3ccccc3)sc2n1 | 3% | 1.1 | 1 | i | 1.4 | 0
CCCc1cc(=O)oc2cc(C)cc(OCc3nn[nH]n3)c12 | 10% | 1.1 | 7 | nt | 3.8* | 13
COc1cc(C(=O)Nc2cccc(-c3nc4ccccc4o3)c2C)cc(OC)c1OC | 5% | 1.1 | 5 | i | 1.2 | 7
Cc1ccc2[nH]c3c(N4CCCCCC4)ncnc3c2c1 | 3% | 1.1 | 0 | i | 1.3 | 8
COCCCn1c(C2CCCCC2)nc2oc3cc(OC)ccc3c(=O)c2c1=O | 9% | 1.1 | 15 | i | 1.1 | 11
Cc1cc(N2CCOCC2)c2c(N)c(Br)cc(C)c2n1 | 16% | 1.1 | 3 | + | 0.68 | 9
COCCN1C=C(C(=O)OC)C(c2cc(Br)c(OC)c(OC)c2)C(C(=O)OC)=C1 | 6% | 1.1 | 8 | nt | 2.3* | 4
COC(=O)CSc1nc2sc3c(c2c(=O)n1C1CCCCC1)CCN(C)C3 | 13% | 1.1 | 1 | nt | 2.5* | 3
N#Cc1c(SCC(=O)Nc2nccs2)nc2c(c1-c1ccco1)CCCC2 | 7% | 1.1 | 10 | i | 1.2 | 12
c1ccc2[nH]c(SN3CCOCC3)nc2c1 | 26% | 0.98 | 54* | i | 1.1 | 13
CCOC(=O)c1nnn(-c2nonc2N)c1-c1cccs1 | 6% | 1 | 0 | i | 1.1 | 18
COc1cccc(C2C(C(=O)OC(C)C)=C(C)Nc3ncnn32)c1 (stereo not given) | 7% | 0.98 | 3 | i | 1.1 | 17
